“And” between values parts separate entries of the source, which are not always exact repeats. Equal entries are not always repeated. Hit rate of the full screen: of about 340,000 compounds, about 260 (0.076%) were called active. The sample holds actives, similar compounds and a random draw of the others, so the mix is not that of the screen. A number with no mark means an inactive call.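 How the source made its calls: active means highest replicate inhibition at or above 60% at 9 µM, even if other replicates fall short; inactive means all replicates below 60% inhibition.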
test system: Kaposi's sarcoma herpesvirus LANA C-terminal domain (residues 932-1162) DNA binding; assay: inhibitors of KSHV C-LANA binding to DNA, primary screen, biochemical, fluorescence polarization, FAM-LBS DNA, MBP-C-LANA, single point (AID 504423); settings: at 9 µM, hits give high values;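 further: 0% = neutral control wells and 100% = 4 µM acridine orange control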

`CCCOc1ccc(Cc2c(O)nc(N)[nH]c2=O)cc1C` was tested. Which inhibition did it give?
The inhibition was 3.16%.

How did the inhibition turn out when `Cc1ccc(N2CCN(C(=O)c3cccs3)CC2)c(C)c1` was run?
The inhibition was 0.336%.

`COc1ccccc1N1CCN(Cc2ccc(OC)c3ccccc23)CC1` was tested. Which inhibition did it give?
Its inhibition is -3.69%.

How did the inhibition turn out when `c1ccc2c(NC3C4CC5CC(C4)CC3C5)nc(N3CCOCC3)nc2c1` (stereo not given) was run?
Its inhibition is 0.795%.

`CC(OC(=O)/C=C/c1ccccc1)C(=O)Nc1ccc(C(N)=O)cc1` (stereo not given) was tested. Which inhibition did it give?
Its inhibition is 2.44%.

`O=C1OC(Cc2ccccc2)C(c2ccccc2)C1=O` (stereo not given) was tested. Which inhibition did it give?
Its inhibition is 0.23%.

How did the inhibition turn out when `O=C1COc2ccc(C(=O)COC(=O)c3cccnc3Cl)cc2N1` was run?
Its inhibition is 4.34%.

How did the inhibition turn out when `CCC1CCCCN1CCNC(=O)c1[nH]c(C)c(C(C)=O)c1C` (stereo not given) was run?
Its inhibition is 5.48%.

How did the inhibition turn out when `COc1cc(C(=O)NCc2ccc3c(c2)cc(C)n3C)cc(OC)c1OC` was run?
Its inhibition is 1.89%.

Which inhibition does the source give for `Oc1ccc(-c2nc3ccccc3nc2-c2ccc(O)cc2O)c(O)c1` here?
The inhibition was 2.95%.

Which inhibition does the source give for `COc1ccc(NC(=O)C(CC(C)C)NS(=O)(=O)c2ccc3c(c2)CCN3C(C)=O)cc1OC` (stereo not given) here?
Its inhibition is 1.56%.

With `CC(C)c1ccc(C=NNc2ccc([N+](=O)[O-])cn2)cc1` as the molecule, how does the inhibition read?
The inhibition was -4.43%.

With `O=C1CCCc2c1[nH]c1ccc(Br)cc21` as the molecule, how does the inhibition read?
Its inhibition is -0.926%.

`CC(C)Cn1c(=O)c2ccccc2n2c(CCC(=O)NCc3ccccn3)nnc12` was tested. Which inhibition did it give?
Its inhibition is -0.283%.

Which inhibition does the source give for `CC(=O)c1ccc(N2C(=NC(=O)C(C)C)SC3CS(=O)(=O)CC32)cc1` (stereo not given) here?
Its inhibition is -0.954%.

With `CCOC(=O)c1sc(/N=C/Nc2nc(C)c(C(=O)OCC)s2)nc1C` as the molecule, how does the inhibition read?
The inhibition was -0.364%.

With `Cc1cc(/C=N/NC(=O)CC2(C)OCCO2)c(C)n1-c1ccc(Cl)c(Cl)c1` as the molecule, how does the inhibition read?
The inhibition was 0.73%.

`Cc1cc([N+](=O)[O-])nn1CC(=O)Nc1ccc(Cc2ccncc2)cc1` was tested. Which inhibition did it give?
Its inhibition is 0.568%.

With `CCOc1ncccc1C(=O)NCCc1ccc(OC)cc1` as the molecule, how does the inhibition read?
Its inhibition is 0.452%.

`CCOC(=O)C(C)N(c1ccccc1Cl)S(C)(=O)=O` (stereo not given) was tested. Which inhibition did it give?
Its inhibition is 1.82%.

Which inhibition does the source give for `O=C1COc2c1ccc(O)c2O` here?
The inhibition was 105% (active).

How did the inhibition turn out when `CN(CCOc1ccc(CC2SC(=O)NC2=O)cc1)c1ccccn1` (stereo not given) was run?
The inhibition was 14.3% and -2.59%.

How did the inhibition turn out when `O=C(c1ccc(F)cc1)C1CCN(Cc2cn[nH]c2-c2ccccc2)CC1` was run?
Its inhibition is 1.59%.

`C(=N/N1CCN(c2ccccc2)CC1)/c1cccs1` was tested. Which inhibition did it give?
Its inhibition is -0.282%.

`CCC1OC(c2ccc([N+](=O)[O-])cc2)=Nc2ccccc21` (stereo not given) was tested. Which inhibition did it give?
Its inhibition is 1.55%.

With `Nc1ccc2nc3c(=O)[nH]c(=S)[nH]c3nc2c1` as the molecule, how does the inhibition read?
The inhibition was 81% (active).

`c1ccc(CNc2ncnc3[nH]ncc23)cc1` was tested. Which inhibition did it give?
The inhibition was -0.81%.

For `COc1cccc(N2CC(NS(=O)(=O)c3ccc(Cl)cc3)CC2=O)c1` (stereo not given), which inhibition is on record?
The inhibition was -1.06%.

Which inhibition does the source give for `O=C(c1ccco1)N(Cc1nc2ccccc2c(=O)[nH]1)C1CCCC1` here?
The inhibition was 1.54%.

Which inhibition does the source give for `CCCn1c(N)c(C(=O)CSc2nnc(-c3cccnc3)n2-c2ccc(C)cc2C)c(=O)[nH]c1=O` here?
Its inhibition is 0.224%.

How did the inhibition turn out when `O=C1Nc2cc(C(=O)N3CCC(N4CCCCC4)CC3)ccc2S/C1=C\c1ccccc1` was run?
Its inhibition is -4.28%.

How did the inhibition turn out when `CCCN(CC(=O)NC(=O)NC1CCCCC1)CC(=O)Nc1cc(Cl)ccc1Cl` was run?
The inhibition was -0.226%.

Which inhibition does the source give for `CCOc1ccccc1N1CCN(C(=O)c2ccc3[nH]c(C)c(C)c3c2)CC1` here?
Its inhibition is -1.79%.

For `CS(=O)(=O)c1ccc2nnn(OCC(=O)Nc3cccc(C#N)c3)c2c1`, which inhibition is on record?
Its inhibition is 0.484%.

For `Cc1nc2ccc(NC(=O)N3CCC(c4ccccc4)C3)cc2nc1C` (stereo not given), which inhibition is on record?
The inhibition was -3.95%.

Which inhibition does the source give for `COc1ccc(CNCCCO)cc1OC` here?
The inhibition was 0.662%.

With `O=C(Nc1ccc2sc3ccccc3c(=O)c2c1)c1ccccc1Cl` as the molecule, how does the inhibition read?
The inhibition was -0.526%.

With `CC(C)n1c(=S)[nH]c2cc(C(F)(F)F)ccc21` as the molecule, how does the inhibition read?
The inhibition was -0.144%.

Which inhibition does the source give for `CCC(=O)OCc1c(C(F)(F)F)nn(C)c1Oc1cccc(C(F)(F)F)c1` here?
Its inhibition is 0.811%.

With `CCC(CC)c1nnc(NC(=O)C2CCN(C(=O)c3ccco3)CC2)s1` as the molecule, how does the inhibition read?
Its inhibition is 0.307%.

`O=C(COC(=O)COc1cccc(F)c1)NCC1CCCCC1` was tested. Which inhibition did it give?
The inhibition was -1.07%.

For `O=c1ccc2c(-c3ccccc3S(=O)(=O)O)c3ccc(O)c(O)c3oc-2c1O`, which inhibition is on record?
Its inhibition is 101% (active).

`COC(=O)c1cc(NC2c3ccccc3C(=O)N2c2ccc(Cl)cn2)cc(C(=O)OC)c1` (stereo not given) was tested. Which inhibition did it give?
Its inhibition is -1.05%.

`CN1C(c2ccc(F)cc2)=CS/C1=C(/C#N)c1nnc2n1-c1ccccc1SC2` was tested. Which inhibition did it give?
The inhibition was 1.32%.

With `Cc1cc(/C=N/Nc2ccc([N+](=O)[O-])cn2)c(C)n1-c1cccc(C(=O)O)c1` as the molecule, how does the inhibition read?
Its inhibition is 64.5% (active).

How did the inhibition turn out when `CC(Oc1cccc(Cl)c1)C(=O)NC1CC(C)(C)NC(C)(C)C1` (stereo not given) was run?
The inhibition was -1.58%.

How did the inhibition turn out when `COC(=O)c1c(C)oc(C)c1S(=O)(=O)Nc1ccc(C(C)C)cc1` was run?
The inhibition was -0.597%.

How did the inhibition turn out when `COc1cc(CN2CCN(Cc3ccc(C)cc3)CC2)c([N+](=O)[O-])cc1OC` was run?
The inhibition was -0.737%.

With `Cc1cc(C)n2nc(C(=O)OCC(=O)N(C)CC(=O)Nc3ccc(F)cc3)nc2n1` as the molecule, how does the inhibition read?
The inhibition was 0.686%.

With `O=C(C1CCN(S(=O)(=O)c2ccc(Br)s2)CC1)N1CCN(C2CCCCC2)CC1` as the molecule, how does the inhibition read?
The inhibition was -0.326%.

With `CC(=O)Nc1ccc(S(=O)(=O)N(C)CC(=O)NCCC2=CCCCC2)cc1` as the molecule, how does the inhibition read?
The inhibition was 0.609%.

How did the inhibition turn out when `COc1cccc(-c2nc3n(n2)C(c2ccccc2Cl)C(C(N)=O)=C(C)N3)c1` (stereo not given) was run?
The inhibition was -1.68%.

`Cc1cc2nc(SCCN3CCOCC3)[nH]c2cc1C` was tested. Which inhibition did it give?
The inhibition was -0.479%.

For `CCN(CC(=O)NC1CCS(=O)(=O)C1)S(=O)(=O)c1ccccc1` (stereo not given), which inhibition is on record?
Its inhibition is -1.52%.

With `c1ccc(CSc2ncnc3c2sc2nc(N4CCOCC4)c4c(c23)CCCC4)cc1` as the molecule, how does the inhibition read?
Its inhibition is 0.637%.

`Cn1c(N2CCOCC2)c(C=O)c2ccccc21` was tested. Which inhibition did it give?
Its inhibition is 0.207%.

With `CC(C)n1c(NCc2c[nH]c3ccccc23)nc2ccccc21` as the molecule, how does the inhibition read?
The inhibition was -1.36%.

With `CCNC(=O)COc1cc(C)c(Br)c(C)c1` as the molecule, how does the inhibition read?
Its inhibition is 0.138%.

`Cc1ccsc1C(=O)N[C@@H](C)c1nnc2ccccn12` was tested. Which inhibition did it give?
Its inhibition is 1.44%.

For `S=c1[nH]ccn1-c1ccc(Cl)cc1`, which inhibition is on record?
Its inhibition is -5.31%.

Which inhibition does the source give for `CCOc1cc(C(=O)Nc2c(C)ccc3nsnc23)cc(OCC)c1OCC` here?
The inhibition was -1.85%.

For `COCCNC(=O)C1CCN(S(=O)(=O)c2ccc3c(c2)OCCO3)CC1`, which inhibition is on record?
The inhibition was -0.000473%.

Which inhibition does the source give for `O=C1C=C(c2cccc(Cl)c2O)C[C@@H](c2ccc(F)cc2)C1` here?
The inhibition was 0.749%.

How did the inhibition turn out when `Cc1cc(Br)ccc1SCC(=O)OCC(=O)NCc1ccc2c(c1)OCO2` was run?
The inhibition was -1.13%.

With `COCCCNC(=O)C1CC(=O)N(c2ccc(C)cc2)C1` (stereo not given) as the molecule, how does the inhibition read?
The inhibition was 0.062%.

With `COC(=O)Cc1c(-c2[nH]c3ccccc3c2CC(=O)OC)[nH]c2ccccc12` as the molecule, how does the inhibition read?
Its inhibition is 1.73%.

Which inhibition does the source give for `COc1cccc2c1CCC(NC(C)=O)C2=O` (stereo not given) here?
Its inhibition is -1.29%.

Which inhibition does the source give for `O=C(NCc1ccncc1)c1cccc(NS(=O)(=O)c2ccc(F)c(F)c2)c1` here?
The inhibition was -0.916%.

`Cn1cc(S(=O)(=O)N2CCC(Cc3ccccc3)CC2)c(=O)n(C)c1=O` was tested. Which inhibition did it give?
Its inhibition is 1.59%.

For `COc1cc(OC)cc(-c2c(-c3cccs3)c3cc(-c4ccc(OC)nc4)ccc3n2C)c1`, which inhibition is on record?
The inhibition was -0.213%.
